# An excerpt weighted towards active compounds, which were near 5.4% of everything screened.
# CSC inhib – cancer stem cell inhibition; inhibition, % at 7.5 µM; AID 2717; 300,000 tested, 1.1% active; cancer stem cell-like cells viability, luminescence; in the data active = inhibition above about 75%; inconclusive = no clear call, values can overlap the other calls; tested in HMLE shEcad cells
# ALR inh – blocks human ALR sulfhydryl oxidase activity; P55789; purified ALR, DTT oxidation, H2O2 HRP-luminol luminescence; inhibition, % (concentration not given with the values); 290,000 tested, 3.8% active;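 active = mean replicate inhibition above about 79%, with every replicate also reaching it, limit read from the data; inconclusive = only one of the two criteria met; inactive = mean below limit and not every replicate reaching it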
# Target sequence (P55789 whole entry, looked up): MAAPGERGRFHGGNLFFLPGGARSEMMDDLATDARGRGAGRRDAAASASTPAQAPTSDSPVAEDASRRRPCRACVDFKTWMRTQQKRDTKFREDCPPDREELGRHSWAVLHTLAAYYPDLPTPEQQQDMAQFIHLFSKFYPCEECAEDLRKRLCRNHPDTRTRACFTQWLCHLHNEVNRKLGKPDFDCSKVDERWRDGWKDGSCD
# PP1 counter – PP1-alpha (human) inhibition in PP5 counter-screen; P62136; purified PP1alpha, OMFP fluorescence; inhibition, % at 6.7 µM; 320,000 tested, 0.9% active;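 active = inhibition above the mean inhibition of all tested compounds plus 3 SD, computed separately for each screening campaign, cut at about 15% in these data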
# Target sequence (P62136 whole entry, looked up): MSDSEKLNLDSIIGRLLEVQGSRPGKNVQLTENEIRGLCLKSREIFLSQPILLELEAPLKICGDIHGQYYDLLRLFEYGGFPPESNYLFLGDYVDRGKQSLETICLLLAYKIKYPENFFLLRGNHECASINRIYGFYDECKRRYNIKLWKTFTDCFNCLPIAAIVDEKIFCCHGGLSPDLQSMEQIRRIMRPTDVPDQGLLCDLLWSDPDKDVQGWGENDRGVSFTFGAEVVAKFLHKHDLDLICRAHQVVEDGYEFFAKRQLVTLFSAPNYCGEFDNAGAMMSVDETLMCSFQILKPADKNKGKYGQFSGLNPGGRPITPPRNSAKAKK
# Calb FLC – C. albicans growth modulation with fluconazole; C. albicans CaCi-2 (fluconazole-resistant clinical isolate) + fluconazole, Alamar Blue growth, 48 h; growth inhibition, % (no concentration beside the values); AID 1979; 300,000 tested, 0.57% active;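 active = growth inhibition above about 58% in most replicates, limit read from the data, passing the limit was not always enough; inconclusive = exactly half the replicates above a set limit; inactive = most replicates below a set limit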;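 note: all wells also contain fluconazole at 8 µg/ml as a sub-toxic cotreatment; 0% = median of DMSO wells and 100% = median of geldanamycin control wells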
# PP5 primary – PP5 (human) phosphatase inhibition; P53041; purified PP5c, OMFP substrate fluorescence; inhibition, % at 6.7 µM; 320,000 tested, 0.18% active; AID 1987;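 active = inhibition above the campaign's mean inhibition across all tested compounds plus 3 SD, cut at about 9.5% in these data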;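 note: 0% = DMSO only and 100% = 100 µM cantharidin control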
# Numbers without * were called inactive; ? = inconclusive; · = not tested or not shown.
SMILES,CSC inhib,ALR inh,PP1 counter,Calb FLC,PP5 primary
O=C1NC(=O)C2(CCCc3ccccc32)N1 (centres undefined),-1,-8,1,-4,-2
COc1cc(/C=N/n2c(-c3ccc4c(c3)NC(=O)CO4)csc2=Nc2cccc(C)c2)ccc1O,19,·,4,-6,2
Brc1cc(Br)c2ncnc(N3CCCCC3)c2c1,84*,10,-3,-10,2
S=c1[nH]nc(COc2ccc(Cl)cc2Cl)n1-c1ccccc1,-6,84*,4,-9,1
COc1ccc(C(=O)NC(=S)NNC(=O)c2cccnc2)cc1,10,99*,1,-7,3
CCN1/C(=C/C=C/c2oc3ccc4ccccc4c3[n+]2CC)Oc2ccc3ccccc3c21,20,-19,49*,22,-1
Oc1ccc(/C=N/Nc2ccnc3cc(Cl)ccc23)c(O)c1,10,-2,4,10,4
CN(CC(=O)NCCN1CCN(c2ccccc2)CC1)S(=O)(=O)c1ccc2c(c1)CCC(=O)N2,-3,98*,-1,-5,1
Cc1ccc2[nH]c(C(=O)N3CCN(C=O)CC3)cc2c1,-10,-24,1,11,1
Cc1cc2nc(NCCCO)n(CC(=O)c3cc(C(C)(C)C)c(O)c(C(C)(C)C)c3)c2cc1C,75*,·,10,·,6
COc1cccc(C(=O)Nc2ccc3c(c2)CCCN3C(=O)c2cccs2)c1OC,30,3,2,19,1
CC1(C)N=C(c2ccccc2)C(=O)N1,-2,·,0,-11,-3
O=C(c1cc(-c2ccco2)on1)N1CCN(c2ccccc2)CC1,84*,7,5,0,0
Cc1ccc(C(=O)Nc2c3c(nn2-c2ccccc2)CS(=O)(=O)C3)cc1C,-6,0,-4,5,-2
CCOc1ccc(/C=N/Nc2ccccc2)cc1,10,1,-1,-15,0
COc1ccc(-c2csc(Nc3ccc(S(=O)(=O)Nc4cc(OC)nc(OC)n4)cc3)n2)cc1,1,21,1,50,2
COc1ccc([N+](=O)[O-])cc1NCC(=O)Nc1cc(S(=O)(=O)N2CCCCC2)ccc1C,2,·,-1,·,-1
COc1ccc2[nH]c(C(=O)O)c(NS(=O)(=O)c3ccc(C)c(C)c3)c2c1,-1,97*,4,·,2
O=C(c1ccco1)N1CCN=C1SCc1ccccc1Cl,-1,99*,-3,13,0
CN(C)c1ccc(C2N3CC4(C)CN2CC(C)(C3)C4O)cc1 (centres undefined),-10,99*,-5,-4,3
COC(=O)c1ccc2c(c1)C(C)(C)C(/C=C/c1ccc(O)cc1)=[N+]2C,56,93*,17*,-21,7
COc1ccc(-c2nc(CS(=O)CC(=O)NCc3ccc(F)cc3)c(C)o2)cc1 (centres undefined),-6,99*,0,-6,4
CN(C)/C=N/c1nc(-c2ccc3c(c2)OCO3)cs1,-10,98*,3,19,1
CN(Cc1ccc(N(C)C)cc1)C(=O)c1cc2ccccc2o1,11,76*,-3,7,-2
O=C1CS/C(=N/N=C\c2ccn[nH]2)N1,-9,82*,-1,-11,-1
SMILES,CSC inhib,ALR inh,PP1 counter,Calb FLC,PP5 primary
CC(=NC1CC1)c1c(-c2ccccc2)[nH]n(-c2nc3ccccc3s2)c1=O,-3,32,8,-5,0
CC(OC(=O)c1ccc2ncsc2c1)C(=O)NC1CCCCC1C (centres undefined),0,-3,5,-3,0
CCOC(=O)c1ccccc1NC(=O)COc1ccccc1,-1,97*,-1,-6,2
CCc1ccc2nc(N3CCN(C(=O)C(C)(C)C)CC3)sc2c1,-5,-1,-1,-5,-1
O=C(CSc1nnc(-c2ccco2)n1Cc1ccccc1)OC1CCCCC1,-3,35,6,97*,4
CCCn1c2ccccc2c2nnc(SCC(=O)OC)nc21,·,-10,-2,1,0
Cc1ccc(-c2nc(CS(=O)CC(=O)NCCN3CCCCCC3)c(C)o2)cc1 (centres undefined),-14,98*,-2,3,0
O=C(NC1CCCCC1)C(c1ccc2ncccc2c1)N(Cc1ccc(F)cc1)C(=O)c1ccc2c(c1)OCCO2 (centres undefined),21,1,3,87*,5
COc1ccc(NC(=O)c2ccccc2-c2ccc(C(F)(F)F)cc2)cc1S(=O)(=O)N1CCOCC1,·,-1,1,0,1
CSCc1nnc(NC(=O)c2ccc(S(=O)(=O)N(C)C)cc2)o1,-6,34,6,-11,1
Cc1ccc(OCCN2CCN(CC(O)Cn3c4ccccc4c4ccccc43)CC2)cc1 (centres undefined),90*,14,9,-5,8
C[C@@H]1O[C@@H](Oc2c(-c3ccc(O)c(O)c3)oc3cc(O)cc(O)c3c2=O)[C@H](O)[C@H](O)[C@H]1O,0,99*,·,·,·
Cc1ccc(C2c3[nH]c4ccccc4c3C[C@H]3C(=O)N(c4ccccc4C(=O)NCCN4CCOCC4)C(=O)N23)cc1 (some centres undefined),-11,-1,-6,1,7
CC(=O)c1ccc(N/N=C2/CCCNC2=O)cc1,14,99*,0,-14,-1
N#CC1(NC(=O)COC(=O)c2ccccc2[N+](=O)[O-])CCCCC1,-16,-12,-4,-9,-2
CN(CC(=O)Nc1sc2c(c1C#N)CCCCC2)Cc1nc2ccccc2c(=O)[nH]1,·,·,15*,1,1
CCCC(=O)NC(c1ccc(OC)cc1)c1c(O)ccc2ccccc12 (centres undefined),50,8,0,-6,3
Cc1[nH]c2ccccc2c1/C=C/c1cc[n+](C)cc1,·,·,·,104*,·
O=C(CSc1nnc(SCc2ccccc2)s1)N/N=C/c1c(Cl)cccc1Cl,11,-9,8,28,9
Cc1cccn2cc(-c3ccc(F)cc3)nc12,-3,96*,2,-11,4
CCCC(=O)Nc1nc2ccc(OCC)cc2s1,12,-4,0,-3,0
C#CCOCCOCCOCCNc1nc(N2CCN(C(=O)C(Cc3cc4ccccc4[nH]3)n3cc(C(N)C(C)CC)nn3)CC2)nc(N2CCN(C(=O)C(Cc3cc4ccccc4[nH]3)n3cc(C(N)C(C)CC)nn3)CC2)n1 (centres undefined),-7,·,27*,21,4
Cc1occc1-c1nnc(SCC(=O)c2ccccc2)n1CC1CCCO1 (centres undefined),-9,98*,0,-1,2
CN1CCN(C(c2ccccc2)c2ccc(Cl)cc2)CC1 (centres undefined),0,-12,1,·,1
Cn1nc(-c2ccc(Cl)cc2)c2cc(C(=O)NCCCN3CCOCC3)sc21,79*,95*,-1,15,2
SMILES,CSC inhib,ALR inh,PP1 counter,Calb FLC,PP5 primary
N#C/C(=C\c1c(F)cccc1Cl)c1nn(-c2ccccc2)c(-n2cccc2)c1C#N,94*,-3,2,-6,1
N#CC1(NC(=O)COC(=O)c2cc(O)c3ccccc3c2O)CCCCC1,89*,2,-2,36,1
O=C(CSc1nnc(-c2ccc(Br)cc2)o1)Nc1cccc2ccccc12,·,-1,2,85*,1
S=c1nc(-c2ccccc2Cl)n(Cc2cccnc2)c2c1CCCC2,-5,99*,1,-7,3
O=C(CCl)Nc1ccc(-c2ccccc2)cc1,5,·,-1,92*,-4
Cc1c(N)cccc1-n1cnnn1,-10,-13,0,10,0
